# High-throughput results (PubChem)
# A selection: hits, their analogues and other compounds. The true share with any hit is near 31%.
# CYP2C9 inh: human CYP2C9 inhibition; P11712; CYP2C9 Supersomes, luciferin-H conversion, luminescence; inhibition, % at 5 µM; hit rate 20% among 96,000; AID 777;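 active = blocking of liver enzyme CYP2C9 beyond about 50% at 5 µM, limit read from the data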
# Target sequence (P11712 whole entry, looked up): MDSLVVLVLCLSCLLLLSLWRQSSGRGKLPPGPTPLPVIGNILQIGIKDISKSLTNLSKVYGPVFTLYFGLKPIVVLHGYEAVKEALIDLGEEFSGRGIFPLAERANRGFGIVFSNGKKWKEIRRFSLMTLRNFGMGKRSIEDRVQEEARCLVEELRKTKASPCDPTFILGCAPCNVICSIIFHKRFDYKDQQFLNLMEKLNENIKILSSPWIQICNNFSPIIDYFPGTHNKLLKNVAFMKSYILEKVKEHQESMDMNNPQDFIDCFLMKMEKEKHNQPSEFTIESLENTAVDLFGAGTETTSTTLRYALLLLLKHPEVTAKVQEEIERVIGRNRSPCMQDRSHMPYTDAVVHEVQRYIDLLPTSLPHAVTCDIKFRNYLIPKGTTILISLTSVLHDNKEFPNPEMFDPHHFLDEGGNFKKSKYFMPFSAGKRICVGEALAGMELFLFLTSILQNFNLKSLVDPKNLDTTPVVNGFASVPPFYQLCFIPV
# CYP2C19 act: increases human CYP2C19 enzyme activity. P33261. recombinant CYP2C19, luciferin-H EGE luminescence; stronger effect = higher value; 0 = fully inhibited enzyme, 1 = untreated enzyme. activation factor at 5 µM. 96,000 tested, under 10 active. AID 1025;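 active = activation factor of at least 2 at 5 µM in the primary screen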;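 also: 0 = wells with 2.5 mM tranylcypromine and 1 = vehicle-only wells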
# PLAP activator: activates human placental alkaline phosphatase; P05187; purified PLAP enzyme, luminescent substrate read-out; stronger effect = higher value; activation fold at 20 µM; hit rate 1.2% among 96,000; AID 696; in the data active = activation fold above about 2
# CYP2C9 activ: increases human cytochrome P450 2C9 activity | P11712 | recombinant CYP2C9, luciferin-H conversion, luminescence; stronger effect = higher value; factor 1 = untreated enzyme, 0 = blocked | activation factor at 5 µM | hit rate 1.4% among 96,000 | AID 1024;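 active = activation factor of 2 or more for CYP2C9 at a 5 µM dose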;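 also: 0 = sulfaphenazole-blocked wells and 1 = vehicle-only wells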
# CYP2C19 inh: blocks human cytochrome P450 2C19; P33261; CYP2C19 Supersomes, luciferin-H EGE luminescence, 30 min; inhibition, % at 5 µM; hit rate 21% among 96,000; AID 778;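 active = CYP2C19 inhibition above a set limit at 5 µM in the primary screen, cut at about 50% in these data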;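 also: plate controls were negative control wells for no effect and 2.5 mM tranylcypromine positive control for full effect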
# The depositor's hits bear a star.
SMILES,CYP2C9 inh,CYP2C19 act,PLAP activator,CYP2C9 activ,CYP2C19 inh
Cc1ccc(N/C=C/C(=O)c2sc(-c3ccccc3)nc2C)cc1,21,0.9,1,0.8,8
CN(C)CCCNCC(=O)Nc1ccccc1N1CCOCC1,67*,1,1,0.3,2
Cc1ccc(C(=O)NCCSC2CCCCC2)cc1S(=O)(=O)Nc1ccccc1,28,0.7,0.9,0.7,32
Cc1ccc(C(=O)OCc2ccc3c(c2)OCO3)cc1S(=O)(=O)N1CCCCC1,95*,0.2,1.1,0,79*
COc1cc(C2NC(=O)NC(C)=C2C(=O)OCC2CCCO2)ccc1O (stereo not drawn),-5,0.9,0.9,1,9
COC(=O)c1ccc(OCC(=O)c2ccccc2OC)cc1,45,0.1,1.5,0.6,90*
CC(C)NC(=O)C12CC3CC(C1)CC(n1cnc(Cl)n1)(C3)C2,11,0.8,0.8,0.9,16
O=C1c2ccccc2CCC1C(O)c1ccccn1 (stereo not drawn),-5,0.6,1,1.1,37
c1ccc(Cc2nn3c(COc4ccccc4)nnc3s2)cc1,32,0.3,1.1,0.7,66*
O=C(CSc1nnnn1C1CCCC1)Nc1cccc(NC(=O)c2ccco2)c1,83*,0.2,0.9,0.2,83*
COc1ccc(OC(C)C(=O)N2CCC(C)CC2)cc1 (stereo not drawn),0,0.8,0.9,1,16
CCN(CC)CCN(CC)Cc1ccccc1Br,-4,1,1.4,1,5
O=C(c1cnc2sccn2c1=O)N(Cc1ccccc1)c1ccccn1,50*,1,1,0.5,-2
Oc1ccc(-c2nccc(-c3cccs3)n2)cc1,68*,0.8,0.9,0.3,18
O=C(COC(=O)c1ccccc1)NCC1CCCO1 (stereo not drawn),-25,1,1.2,1.3,-3
Cc1cccc(C(CC(=O)N2CCCC2)c2ccccc2)c1O (stereo not drawn),73*,0.2,0.9,0.3,84*
CCN1C(=O)CC(n2c(C)nc3ccccc32)C1=O (stereo not drawn),-12,1.1,1,1.1,-12
CSc1nc(-c2ccco2)nn1S(=O)(=O)c1ccc(C)cc1,70*,0.3,1,0.3,68*
CCOC(=O)c1c(C)n(-c2ccc(C)cc2)c2c(C(C(C)=O)C(=O)O)c(Br)c(O)c(O)c12 (stereo not drawn),-2,1,1.6,1,-4
COCCn1nnnc1C(c1ccccn1)N1CCN(c2cc(C)ccc2C)CC1 (stereo not drawn),70*,0.2,1.9,0.3,83*
CN1CCN(CC(C)(C)NS(=O)(=O)c2ccc(Cl)cc2)CC1,1,0.1,1.5,1,95*
CC(=O)c1ccc(NS(=O)(=O)c2cccc(C)c2)cc1,95*,0,0.9,0,99*
CN(c1ccc(OCC(=O)N2CCC(C(N)=O)CC2)cc1)S(=O)(=O)c1cccs1,5,1,0.9,1,-3
COC(=O)/C=C1/N/C(=N\c2nc(C)cc(C)n2)N(c2ccc(C)c(C)c2)C1=O,28,1,1.8,0.7,0
CCc1ccc(NC(=O)CNS(=O)(=O)c2c(C)noc2C)cc1,51*,0.6,1.2,0.5,37
SMILES,CYP2C9 inh,CYP2C19 act,PLAP activator,CYP2C9 activ,CYP2C19 inh
OCCCCNCc1ccc(OCc2ccc(Cl)cc2)cc1,-13,1,1.4,1.1,-4
CCOC(=O)COc1ccc(S(=O)(=O)Nc2ccc3c(c2)OCO3)cc1,67*,0.1,1.1,0.3,86*
Cc1nnc(SCC(=O)Nc2ccc(Cl)cn2)n1Cc1ccccc1,5,0.8,0.8,0.9,18
Cc1nnc(NC(=O)CSc2ncnc3c2cnn3-c2ccccc2C)s1,37,1.2,0.8,0.6,-18
Cc1ccc(OC(=O)Cn2c(C(F)(F)F)nc3ccccc32)cc1,16,0.9,1,0.8,12
CCOC(=O)C1=C(C)OC(N)=C(C(=O)OCC)C1c1cccnc1 (stereo not drawn),96*,0.1,1.4,0,92*
Cc1cc(C)cc(N(C(=O)Cn2nnc3ccccc32)C(C(=O)NCc2ccco2)c2ccncc2)c1 (stereo not drawn),13,0.7,0.8,0.9,33
CCCn1c(SCC(=O)NC2CCCCC2)nnc1-c1ccncc1,10,0.4,1,0.9,65*
CCCC(=O)Nc1nc2ccc(OCC)cc2s1,23,0.8,0.9,0.8,16
CCOc1ccc(N2CCn3c2nc2c3c(=O)n(CCc3ccccc3)c(=O)n2C)cc1,22,1,1.2,0.8,2
CCOc1cc(C2C(C(=O)OCC(C)C)=C(C)N=C3SCCC(=O)N32)ccc1OC(C)=O (stereo not drawn),40,0.5,0.9,0.6,52*
COCCn1c(C)cc(C(=O)CN2C(=O)NC3(CCCCCCC3)C2=O)c1C,-285,0.8,1.6,3.9*,25
CSc1nc(C)c(C(=O)Nc2ccccc2)c(C)c1C#N,33,0.3,0.9,0.7,73*
COc1cc2c(=O)n(CC3CCCO3)c(=O)n(CC(=O)Nc3cccc(Cl)c3)c2cc1OC (stereo not drawn),85*,0.4,1.7,0.2,63*
Cc1nn(-c2ccccc2)c2c1C1(C(=O)Nc3ccccc31)N1C(=N2)Sc2ccccc21 (stereo not drawn),42,0.7,1.6,0.6,28
Cn1nnnc1Sc1ncnc2scc(-c3ccccc3)c12,66*,0.5,0.9,0.3,46
COC(=O)c1c(C)oc2ccc(N(C(=O)c3ccncc3)S(=O)(=O)c3ccccc3)cc12,77*,0.1,1.4,0.2,91*
O=C1Nc2c(c(=O)[nH]c(=O)n2-c2ccccc2)C1(Nc1ncccn1)C(F)(F)F (stereo not drawn),2,1,1,1,4
Cc1sc(NC(=O)c2ccco2)c(CN2CCC(C)CC2)c1C,27,0.6,0.9,0.7,36
N#CC1=C(SCC(=O)c2ccccc2)NC2=C(C(=O)CCC2)C1c1ccco1 (stereo not drawn),92*,0.1,1.1,0.1,94*
CCN(CC)S(=O)(=O)c1ccc(C(=O)Oc2ccc3c(c2)OCO3)cc1,-1,1,0.9,1,-4
CCCCNC(=O)Nc1ccc(Br)cn1,52*,0.2,1,0.5,82*
CCOC(=O)c1ccc(NC2c3ccccc3C(=O)N2c2ccccn2)cc1 (stereo not drawn),22,0.8,0.9,0.8,18
CC(O)c1c(OCc2ccccc2)ncnc1OCc1ccccc1 (stereo not drawn),33,0.6,1.1,0.7,39
CN=C(C)C1=C(O)C(C(=O)OC)C(C)(C)CC1=O (stereo not drawn),-2,1,0.9,1,3
Cc1cc(C(=O)CN2C(=O)NC3(CCCc4ccccc43)C2=O)c(C)n1Cc1ccccc1 (stereo not drawn),71*,0.4,1.5,0.3,56*
CCOc1ccc(/C(O)=C2/C(=O)C(=O)N(CCOCCO)C2c2cccnc2)cc1 (stereo not drawn),-1,1,0.9,1,5
